# According to PubChem BioAssay (NCATS):
# Inconclusive results are not listed. Entries that show only a call come without a potency. Activity calls are given as the source filed them. Calls come from the whole dose curve; as a rule, active = well fitted inhibition curve with a large enough effect; inconclusive = small, poorly fitted or top-dose-only effect; inactive = flat fitted curve, though single readings scatter.
# How the values were obtained:
# HaCat [1] = experiment: Cytotoxic Profiling of Annotated Libraries Using Quantitative High-Throughput Screening (AID 1296008); details: Five cell lines viability, CellTiter-Glo ATP luminescence, 48-72 h; max response: stronger effect = lower value
# Procedure, shortened: (§1)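 Compounds were pin-transferred onto cells and incubated 48 or 72 hr at 37 degree Celsius, 95% humidity. CellTiter-Glo was added, plates sat 10 min at room temperature, then ATP-coupled luminescence was imaged as the viability read-out.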
# KB-3-1 = experiment: as above; details: Five cell lines viability, CellTiter-Glo ATP luminescence, 48-72 h; max response: stronger effect = lower value
# Procedure, shortened: as §1
# HACAT [2] = experiment: qHTS assay to identify novel small-molecules to repurpose for Merkel cell carcinoma treatment (AID 1296009); details: MCC and control cell lines, CellTiter-Glo viability, 72 h; at 44.8 µM (top of the series) unless noted
# Procedure, shortened: (§2)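 Luminescence from CellTiter-Glo, read 10 min after addition at room temperature, reported viability following a 72 hr, 37 degree celsius treatment with NPC or MIPE compounds in titration; values normalized to plate controls.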
# MCC-13 = experiment: as above; details: MCC and control cell lines, CellTiter-Glo viability, 72 h; series mostly up to 46 µM
# Procedure, shortened: as §2
# MCC-26 = experiment: as above; details: MCC and control cell lines, CellTiter-Glo viability, 72 h; series mostly up to 46 µM
# Procedure, shortened: as §2
# MKL-2 = experiment: as above; details: MCC and control cell lines, CellTiter-Glo viability, 72 h; series mostly up to 46 µM
# Procedure, shortened: as §2
# PC26 = experiment: qHTS profiling for inhibitors of Plasmodium falciparum proliferation (AID 504749); details: P. falciparum in erythrocytes, SYBR Green DNA, 72 h; series mostly up to 28.7 µM
# Procedure, shortened: (§3)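 Fluorescence of SYBR Green-bound parasite DNA, read at 485/535 nm, served as the growth measure. Infected erythrocytes were cultured with compound 72 h; artemisinin (0.29 uM) and DMSO wells defined the normalization range.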
# W2 = experiment: as above; details: P. falciparum in erythrocytes, SYBR Green DNA, 72 h; series mostly up to 28.7 µM
# Procedure, shortened: as §3
# NIH3T3 = experiment: Cytotoxic Profiling of Annotated Libraries Using Quantitative High-Throughput Screening (AID 1296008); details: Five cell lines viability, CellTiter-Glo ATP luminescence, 48-72 h; max response: stronger effect = lower value
# Procedure, shortened: as §1
# MKL-1 = experiment: qHTS assay to identify novel small-molecules to repurpose for Merkel cell carcinoma treatment (AID 1296009); details: MCC and control cell lines, CellTiter-Glo viability, 72 h; series mostly up to 46 µM
# Procedure, shortened: as §2
# HEK293 = experiment: Cytotoxic Profiling of Annotated Libraries Using Quantitative High-Throughput Screening (AID 1296008); details: Five cell lines viability, CellTiter-Glo ATP luminescence, 48-72 h; max response: stronger effect = lower value
# Procedure, shortened: as §1
# Note: nearly all actives have a fitted effect of over 60% in size.
# Potency is the fitted concentration of half-maximal effect.
smiles,measurement,setting,value
CC(C)=CC[C@@H](O)C1=CC(=O)c2c(O)ccc(O)c2C1=O,outcome,HaCat [1],inactive
same,max response,KB-3-1,6.3% (inactive)
same,outcome,HACAT [2],inactive
same,Potency,MCC-13,inactive
same,Potency,MCC-26,inactive
same,Potency,MKL-2,20.9 µM (active)
COCCCCC(=NOCCN)c1ccc(C(F)(F)F)cc1,Potency,PC26,6.75 µM (active)
same,Potency,W2,2.69 µM (active)
c1ccc2c(-c3cnn4cc(-c5ccc(N6CCNCC6)cc5)cnc34)ccnc2c1,Potency,KB-3-1,3.32 µM (active)
same,max response,NIH3T3,-102% (inactive)
same,Potency,MCC-13,10.5 µM (active)
same,Potency,MKL-1,2.96 µM (active)
c1ccc2c(Cc3c[nH]c4ccccc34)c[nH]c2c1,outcome,HaCat [1],inactive
same,max response,KB-3-1,-13.3% (inactive)
same,outcome,HACAT [2],inactive
same,Potency,MCC-13,inactive
same,Potency,MCC-26,inactive
same,Potency,MKL-1,inactive
C[N+](C)(C)CC(=O)O,Potency,MCC-13,inactive
same,Potency,MCC-26,inactive
same,Potency,MKL-1,inactive
same,Potency,MKL-2,inactive
CNC(=O)c1ccccc1Sc1ccc2c(C=Cc3ccccn3)n[nH]c2c1,Potency,HEK293,14.8 µM (active)
same,Potency,NIH3T3,3.72 µM (active)
Nc1nc(F)nc2c1ncn2[C@@H]1O[C@H](COP(=O)(O)O)[C@@H](O)[C@H]1O,max response,HEK293,-8.85% (inactive)
same,outcome,KB-3-1,inactive
same,Potency,MCC-26,inactive
Cc1ccc(C(=O)Nc2cccc(C(F)(F)F)c2)cc1Nc1nc(-c2cccnc2)nc2c1cnn2C,Potency,HEK293,13.2 µM (active)
same,max response,KB-3-1,-14.6% (inactive)
same,Potency,NIH3T3,9.35 µM (active)
same,Potency,MCC-13,inactive
same,Potency,MCC-26,inactive
same,Potency,MKL-1,inactive
same,Potency,MKL-2,inactive
CC[C@@H]1C=C(C)C[C@H](C)C[C@H](OC)[C@H]2O[C@@](O)(C(=O)C(=O)N3CCCC[C@@H]3C(=O)O[C@H](C(C)=C[C@@H]3CC[C@H](Cl)[C@H](OC)C3)[C@H](C)[C@@H](O)CC1=O)[C@H](C)C[C@H]2OC,Potency,HEK293,16.6 µM (active)
same,outcome,KB-3-1,inactive
same,max response,NIH3T3,-7.01% (inactive)
same,Potency,MCC-13,inactive
same,Potency,MCC-26,inactive
CC(C)OC(=O)CCCC=CC[C@@H]1[C@H](C=C[C@@H](O)COc2cccc(C(F)(F)F)c2)[C@H](O)C[C@@H]1O,Potency,HEK293,11.8 µM (active)
same,Potency,MCC-26,inactive
same,Potency,MKL-1,inactive
O=C(O)c1ccc(-c2cc3cccnc3c(-c3ccc4nonc4c3)n2)cc1,Potency,HEK293,14.8 µM (active)
same,outcome,HaCat [1],inactive
same,outcome,HACAT [2],inactive
same,Potency,MCC-13,inactive
same,Potency,MCC-26,inactive
